In all, about 320,000 compounds went through this assay and about 9,100 (2.8%) were called active. About 3% were inconclusive and are not listed. Only a selection was taken, and actives are over-represented in it overall. Unmarked numbers belong to inactive results. Calls come from the whole dose curve; as a rule, active = well fitted activation curve with a large enough effect; inconclusive = small, poorly fitted or top-dose-only effect; inactive = no such curve, though single readings can be large or run the other way.
experiment: qHTS Assay for Rab9 Promoter Activators; settings: Huh7 Rab9 promoter-luciferase reporter, luminescence, 24 h; series mostly up to 9.22 µM; activation, negative = inhibition: at the top concentration; note: nearly all actives have a fitted effect of over 60% in size; for activation, negative = inhibition: % of control where 0% means no effect
Summary of the method: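 Luciferase signal after 10 min detection reagent at ambient indicates Rab9 promoter upregulation; stably transfected Huh7 cells were treated 24 h with compound in DMSO at 37 °C, 5% CO2.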
Potency is the fitted concentration of half-maximal effect.

| SMILES | activation, negative = inhibition [%] | Potency |
| --- | --- | --- |
| O=C(CN1CCN(S(=O)(=O)c2ccc(Cl)s2)CC1)N1CCCCC1 | 1.18 | – |
| COc1ccc(NC(=O)C2COc3ccccc3O2)cc1 (configuration not stated) | – | 3160 nM (active) |
| CCOCCCn1c(SCC(=O)Nc2cc(OC)ccc2OC)nc2ccccc2c1=O | -1.67 | – |
| Cc1ccc(/C=C/C(=O)OCC(=O)NCc2ccc(Cl)cc2)o1 | -9.12 | – |
| O=C(CN1CCc2ccccc2C1)Nc1cccc(S(=O)(=O)N2CCOCC2)c1 | -0.571 | – |
| O=c1c2cc(-c3ccccc3)sc2nc2n1N=C(c1cccs1)CS2 | – | 1120 nM (active) |
| CC(=O)Nc1ccc(S(=O)(=O)N(C)c2nc3ccccc3nc2Cl)cc1 | -2.81 | – |
| COc1ccc(C(=O)COC(=O)c2ccc([N+](=O)[O-])s2)cc1OC | -0.797 | – |
| COc1ccc(C2=NN(c3nc4ccccc4s3)C(=O)C2)cc1 | -1.35 | – |
| COC(=O)c1ccc(NCC(=O)N2CCCCCC2)cc1 | -45 | – |
| CCC(=O)Nc1ccc(-c2ccc(N3CCCCC3)nn2)cc1 | – | 1580 nM (active) |
| Cc1nn(Cc2ccc(Cl)cc2)c(Cl)c1/C=N/NC(=O)c1cccnc1 | -0.877 | – |
| COc1ccc2oc(=O)c(C(=O)N3CCCc4ccccc43)cc2c1 | -2.67 | – |
| O=C(NCCc1ccc(C(F)(F)F)cc1)c1ccc2c(c1)OCO2 | 0.109 | – |
| O=C(NC1CC1)c1ccc2c(c1)NC(=O)c1ccccc1S2 | 0.355 | – |
| CC(=O)Nc1ccc(/C=N/NC(=O)c2cccs2)cc1 | – | 1260 nM (active) |
| Clc1ccc(Nc2nc(-c3cccs3)cs2)nc1 | – | 3160 nM (active) |
| N#C/C(=C(/O)COC(=O)COc1ccc(Cl)cc1)c1nc2ccccc2[nH]1 | -0.0556 | – |
| CCCn1nc(C(=O)OCc2nc(N)nc(Nc3ccccc3C)n2)c2ccccc2c1=O | -5.96 | – |
| Cc1ccc(C(=O)CN2C(=O)NC3(CCOc4ccccc43)C2=O)s1 (configuration not stated) | -1.26 | – |
| COc1ccc(-n2ncc3c(N4CCCc5ccccc54)ncnc32)cc1 | – | 794 nM (active) |
| COc1ccc(OCCNC(=O)c2cc(C3CC3)nc3c2cnn3C(C)C)cc1 | -7.29 | – |

| SMILES | activation, negative = inhibition [%] | Potency |
| --- | --- | --- |
| Nc1ccc2nn(-c3ccc(Cl)cc3)nc2c1 | – | 224 nM (active) |
| O=Cc1ccc(Oc2cccc(C(F)(F)F)c2)nc1 | -3.19 | – |
| CCOC(=O)C1(Cc2ccccc2C)CCCN(C(=O)CCc2c(C)noc2C)C1 (configuration not stated) | 0.805 | – |
| Cc1ccccc1NC(=O)C1CCN(C(=O)NC2CCCCC2)CC1 | -3.27 | – |
| CCN(CC)S(=O)(=O)c1cc(C(=O)Nc2ccccn2)ccc1C | – | 1780 nM (active) |
| Cc1cccc(NC(=O)Nc2cccc(Oc3c(F)c(F)c(F)c(F)c3F)c2)c1 | -10.1 | – |
| COc1ccc(-c2noc(COc3ccc(Cl)c(C)c3)n2)cc1 | 2.26 | – |
| O=S(=O)(c1ccc(SCc2ccccc2)nc1)N1CCCCCC1 | -1.04 | – |
| Cc1cc(C#N)c(SCC(N)=O)nc1-c1ccc(F)cc1 | -4.05 | – |
| COc1cc(/C=N\Nc2ccc([N+](=O)[O-])cn2)ccc1OCC(=O)O | -1.14 | – |
| Cc1cc(N2CCOCC2)nc(-c2ccc(Br)cc2)n1 | 1.71 | – |
| O=C(CSc1nc2[nH]c(=O)[nH]c(=O)c2s1)Nc1cccc(F)c1 | 1.4 | – |
| CCCC(=O)n1nc(-c2ccccc2)nc1N | -0.188 | – |
| NC(=O)NC(CC(=O)NNC(=O)c1ccccn1)c1ccc(Cl)cc1 (configuration not stated) | -15.9 | – |
| CC(=O)Nc1ccc(-c2nc3ccccc3o2)cc1 | – | 1000 nM (active) |
| CN(CCN1CCOCC1)Cc1nc(-c2ccc3c(c2)OCO3)no1 | 2.86 | – |
| COc1ccc(-c2csc(NC3OC(=O)c4ccccc43)n2)cc1 (configuration not stated) | 3.91 | – |
| COc1cc(/C=N/O)ccc1OCc1ccc([N+](=O)[O-])cc1 | – | 2000 nM (active) |
| CCN1CCC(=NNC(=O)c2ccc(C)c([N+](=O)[O-])c2)CC1 | 17.7 | – |
| COc1ccccc1-c1nnc(SCC(=O)N2CC(C)CC(C)C2)o1 (configuration not stated) | -1.74 | – |
| Cc1ccc(S(=O)(=O)Nc2nc(CN3CCOCC3)nc3sc(C)c(C)c23)cc1 | 3.75 | – |
| CC(C)CN(C(=O)CSc1ncnc2sccc12)C1CCS(=O)(=O)C1 (configuration not stated) | -0.673 | – |

| SMILES | activation, negative = inhibition [%] | Potency |
| --- | --- | --- |
| Cc1ccc2nc(-c3ccc(NC(=O)c4cccnc4)cc3)oc2c1 | – | 199 nM (active) |
| COc1ccc(C(=O)Nc2ccc(N3CCC(C)CC3)cc2)cc1Br | 0.157 | – |
| Cc1ccc2c(c1)c1ncnc(N3CCc4ccccc4C3)c1n2C | 28.8 | – |
| O=c1ccc2c(-c3ccccc3S(=O)(=O)O)c3ccc(O)c(O)c3oc-2c1O | -11.8 | – |
| N#Cc1c(NC(=O)C2CCCO2)sc2c1CCCCC2 (configuration not stated) | – | 2240 nM (active) |
| COc1ccccc1-n1c(-c2cc(-c3ccco3)[nH]n2)n[nH]c1=S | -0.896 | – |
| Cc1ccc(OCC(=O)N2CCN(S(=O)(=O)c3ccc(Cl)s3)CC2)cc1C | -6.05 | – |
| CC(C)CC(=O)N/C(N)=N/c1nc2ccccc2s1 | – | 2820 nM (active) |
| O=C(O)c1cccc(N2C(=O)Nc3ccccc3N2O)c1 | -0.52 | – |
| Cc1ccc(CN2CC(C(=O)NNC(=O)Cn3ccc(C(F)(F)F)n3)CC2=O)cc1 (configuration not stated) | 1.15 | – |
| CCOC(=O)c1cc(-c2ccccc2C)n(Cc2cc(C)no2)n1 | -3.28 | – |
| O=C(c1ccc(Cl)c(S(=O)(=O)N2CCCCCC2)c1)N1CCN(c2ccc(O)cc2)CC1 | 2.27 | – |
| O=C(Nc1ccc(NC(=O)c2ccccc2F)cc1)c1ccccc1F | 3.15 | – |
| Cc1nn(Cc2ccccc2)c(C)c1CNC(=O)c1ccc(F)c(S(=O)(=O)N2CCOCC2)c1 | -2.2 | – |
| COc1ccc(-c2nnc(SCC(=O)c3cccs3)o2)c(OC)c1 | – | 1120 nM (active) |
| O=C(Nc1nc2ccccc2s1)c1ccc2c(c1)OCO2 | – | 316 nM (active) |
| CN(CC(=O)Nc1c(Cl)cccc1Cl)C(=O)CC1OC(=O)c2ccccc21 (configuration not stated) | -4.49 | – |
| O=C(NCCc1cccc(F)c1)C1CCCN(c2nc3ccccc3s2)C1 (configuration not stated) | 11.3 | – |
| c1ccc(C2CCC(N3CCC(N4CCCCC4)CC3)CC2)cc1 (configuration not stated) | -8.43 | – |
| COc1ccc(C2Nc3ccccc3C(=O)N2c2ccc(F)cc2)cc1Cn1nnc2ccccc21 (configuration not stated) | 16.4 | – |
| CC(=O)Nc1ccc(S(=O)(=O)N2CCn3cccc3C2C)cc1 (configuration not stated) | 0.255 | – |
| COc1ccc([C@H]2CC(=O)C=C(c3ccc(OC(F)(F)F)cc3)C2)cc1OC | -6.96 | – |

| SMILES | activation, negative = inhibition [%] | Potency |
| --- | --- | --- |
| O=C(NCC1CCCO1)c1ccc(S(=O)(=O)Nc2ccc(F)cc2)cc1 (configuration not stated) | -3.46 | – |
| COC(=O)CNS(=O)(=O)c1ccc(Cc2ccc(S(=O)(=O)NCC(=O)OC)cc2)cc1 | – | 1260 nM (active) |
| CC(C)c1ccc(Nc2nnc(SCC(=O)c3nnc(-c4ccccc4)o3)s2)cc1 | – | 4470 nM (active) |
| O=C(O)c1ccccc1N=N/C(=N/Nc1cc(S(=O)(=O)O)ccc1O)c1ccccc1 | 10.6 | – |
| COc1ccc(C(=O)Nc2nc(-c3ccc(S(=O)(=O)N4CCOCC4)cc3)cs2)cc1 | -10.1 | – |
| O=C(/C=C/c1ccccc1[N+](=O)[O-])OCC(=O)N1CCCC1 | -1.9 | – |
| CN(Cc1cccs1)C(=O)CN1C(=O)c2ccccc2S1(=O)=O | 22.4 | – |
| COc1ccc(C(=O)OC(C)C(=O)NC2CCCC2)cc1S(=O)(=O)N1CCOCC1 (configuration not stated) | -1.33 | – |
| COc1ccc(C2=NN(C(=O)CSc3nnnn3C)C(c3ccco3)C2)cc1 (configuration not stated) | -2.86 | – |
| O=C(CSC(=S)N1CCOCC1)c1cc(Br)cc(Br)c1O | 6.93 | – |
| Cc1cc(C)c(C#N)c(SCC(=O)N(CC(C)C)C2CCS(=O)(=O)C2)n1 (configuration not stated) | -8.44 | – |
| CC(NC(=O)COC(=O)c1cc(=O)[nH]c2ccccc12)c1ccccc1 (configuration not stated) | -0.707 | – |
| CC(C)n1ncc2c(C(=O)NCc3ccccc3CN(C)C)cc(C3CC3)nc21 | -0.739 | – |
| COc1ccc(S(=O)(=O)N2CCOCC2)cc1C(=O)Nc1nc2ccccc2s1 | -0.0677 | – |
| COc1ccccc1-c1sc2ccccc2c1-c1ccc(Br)nc1 | -7.9 | – |
| CCC(C)NC(=O)c1ccc(NC(=O)CC2SC(N3CCCCC3)=NC2=O)cc1 (configuration not stated) | -8.9 | – |
| CN1CCCC(OC(=O)COc2ccc(Br)cc2)C1 (configuration not stated) | 0.13 | – |
| CCCCSc1nnc(-c2ccc(C)cc2)o1 | – | 1580 nM (active) |
| COC(=O)CSc1nc(C)c2ccc(OC)cc2n1 | 0.128 | – |
| O=C(Nc1nnc(-c2ccccc2F)s1)c1ccccc1F | – | 708 nM (active) |
| Cc1cnc(NC(=O)CSc2c(Cl)cccc2Cl)s1 | 0.703 | – |
| Nc1[nH][nH]c(=O)c1N=Nc1ccc2c(c1)OCO2 | – | 3550 nM (active) |

| SMILES | activation, negative = inhibition [%] | Potency |
| --- | --- | --- |
| CCn1nc(C(=O)Nc2ccc(N3CCOCC3)cc2)c2ccccc2c1=O | 1.14 | – |
| O=C(N/N=C/c1ccccn1)c1cccnc1 | -1.61 | – |
| COc1cc(OC)cc(-c2c(-c3cccs3)c3cc(-c4ccc(OC)cc4F)ccc3n2C)c1 | -4.07 | – |
| O=C(Nc1ccon1)c1sc2ccccc2c1Cl | – | 3160 nM (active) |
| CC(=O)Oc1ccc2c(c1)C(=O)c1ccccc1C2=O | 13.4 | – |
| N#Cc1ccc(C2=CC(=O)C[C@H](c3ccc(Cl)cc3)C2)cc1 | -1.27 | – |
| Cc1ccc(F)cc1NC(=O)c1ccc2c(c1)OCO2 | 8.79 | – |
| COc1ccc(CCNC(=O)COC(=O)C2CC2C)cc1 (configuration not stated) | -2.84 | – |
| Cc1nc(Cl)cc(N/N=C/c2ccccc2)n1 | 21.6 | – |
| Cc1ccc(NC(=O)CCCNC(=O)c2ccc(Cl)cc2)cc1S(=O)(=O)N1CCOCC1 | 0.843 | – |
| CCOc1ccc(NC(=O)CN(C)C(=O)Cc2sc(C)nc2-c2ccc(F)cc2)cc1OCC | -1.33 | – |
| COc1ccc(OCc2cc(C(=O)N3CCCC3)no2)c2ccccc12 | – | 3980 nM (active) |
| CCN(CC)C(CNC(=O)CSc1nnnn1-c1cccc(F)c1)c1ccco1 (configuration not stated) | -6.55 | – |
| O=C(CSc1nc2ccc([N+](=O)[O-])cc2[nH]1)c1ccc(Cl)cc1 | 7.31 | – |
| CCN(CC)S(=O)(=O)c1ccc(CNC(=O)CN2C(=O)NC3(CCc4ccccc43)C2=O)cc1 (configuration not stated) | -4.71 | – |
| CCCCn1c(N)c(N(CCC(C)C)C(=O)COC(=O)c2cccnc2OCC)c(=O)[nH]c1=O | -0.914 | – |
| Cc1cc(C(=O)Nc2ccc(C)c(S(=O)(=O)N3CCOCC3)c2)c2ccccc2n1 | -0.945 | – |
| O=C(Nc1ccc(Sc2ccc(Br)cc2)cc1)c1ccco1 | 0.424 | – |
| COc1ccc(C2/C(=C(/O)c3ccccc3)C(=O)C(=O)N2C)c(OC)c1 (configuration not stated) | -1.85 | – |
